Rows were chosen to be rich in hits. Some 8.8% of all compounds tested hit in one or more screens of this group.
HT1080-NT tox = kills 2HG-producing HT-1080-NT fibrosarcoma cells | AID 686970 | hit rate 1.6% among 360,000 | HT-1080-NT fibrosarcoma viability, CellTiter-Glo ATP luminescence, 48 h | Potency, µM (series often up to 46.1 µM), for the others: top-dose activity, negative = less viability, actives largely listed as cytotoxic;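 further: NT is the 2HG producing partner of a matched IDH1 knockdown line; potency means the concentration at half of the fitted maximal effect; 0% = DMSO-treated cells and -100% = media-only wells without cells; nearly all actives have a fitted effect of over 55% in size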
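HT-1080-NT; 750 cells/well; 5% FBS RPMI; 48 h compound, 37 degrees C; CellTiter-Glo luminescence; curve fitting and curve-class assignment.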
IL1B secr inh = blocks inflammasome-driven IL-1 beta release; THP-1 LPS/ATP IL-1B secretion, AlphaLISA, 16 h; stronger effect = lower value; activity change, % at 57.5 µM; hit rate 4.7% among 360,000; AID 743279; in the data active means activity change below about -50%; inconclusive means mostly about -30% to -49%
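THP-1 cells pretreated 1 hr with compounds (up to 57.5 uM final), then stimulated with LPS (250 ng/mL final) plus ATP (1.25 mM final); secreted IL-1B measured by AlphaLISA after 16 hr, decreased signal indicating inhibition.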
KB-V1 cytotox = KB-V1 MDR subline cytotoxicity. KB-V1 MDR cells viability, CellTiter-Glo, 72 h. Potency, µM (highest dose often 46.1 µM), most hits filed as cytotoxic. hit rate 3.4% among 400,000. AID 1347076; further: potency means the concentration at half of the fitted maximal effect; nearly all actives have a fitted effect of over 60% in size
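KB-V1 cells (P-gp-expressing MDR subline of KB-3-1) in phenol-red-free DMEM with 10% FBS were exposed to library compounds over a concentration series for 72 h at 37 degrees C. Viability read by CellTiter-Glo luminescence; concentration-effect curves fitted after normalization.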
KB-3-1 cytotox = KB-3-1 parental cell cytotoxicity; hit rate 1.4% among 400,000; Potency, µM (highest dose often 46.1 µM), usual class: cytotoxic; KB-3-1 viability, CellTiter-Glo ATP luminescence, 72 h; further: potency means the concentration at half of the fitted maximal effect; nearly all actives have a fitted effect of over 60% in size
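Cytotoxicity measured as CellTiter-Glo luminescence after 72 h at 37 C. Compound titrations were pinned onto drug-naive KB-3-1 parental adenocarcinoma cells grown in DMEM with 10% FBS, and normalized data fitted to concentration-response curves.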
HT1080 IDH1KD tx = toxicity to HT-1080 IDH1 knockdown cells (counter line); HT-1080 IDH1 knockdown viability, ATP luminescence, 48 h; Potency, µM (series often up to 46.1 µM), for inactives: at the highest dose activity, negative = toxicity, most hits filed as cytotoxic; hit rate 2% among 360,000;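 further: potency means the concentration at half of the fitted maximal effect; 0% = DMSO wells and -100% = cell-free medium wells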
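IDH1KD HT-1080 cells, 750/well, RPMI + 5% FBS; compound pinned after 2 h settling; 48 h, 37 °C; CellTiter-Glo luminescence; % activity normalised to DMSO and no-cell wells; curves fitted, classed by r2 and efficacy.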
* hit, by the source's call; i = inactive; ? = inconclusive; . = not tested or not shown. Unless noted, the call rests on the fitted dose curve; in most records, active means well fitted curve in the direction sought with a large enough effect; inconclusive means small, poorly fitted or top-dose-only effect, or another doubt; inactive means no such curve, though single readings can be large; an effect the other way counts as inactive or inconclusive. Unless noted, on the % scale 0 is the no-effect control and ±100 the full control effect.

SMILES	HT1080-NT tox	IL1B secr inh	KB-V1 cytotox	KB-3-1 cytotox	HT1080 IDH1KD tx
O=c1cnn([C@@H]2O[C@H](CO)[C@@H](O)[C@H]2O)c(=O)[nH]1	-18%	49	4.1µM*	?	?
CCOc1ccc(Nc2ccc(N3C(=O)CCC3=O)cc2[N+](=O)[O-])cc1	-25%	-5	i	i	0%
CN1CCN(c2ccc(S(=O)(=O)N3CCOCC3)cc2NC(=O)CSCc2ccccc2)CC1	-7%	?	i	?	0%
Cc1oc2c(CN3CCC(C)CC3)c(O)ccc2c(=O)c1-c1ccccc1	-5%	-14	i	i	0%
C=CCC[C@H](Cc1ccc(F)cc1)C(=O)OC[C@H](Cc1c[nH]c2ccccc12)NC(=O)[C@@H](CC=C)CC(=O)N(CCO)Cc1ccccc1	?	?	21µM*	i	?
Cc1cc(C(=O)N/N=C/c2c(C)[nH]n(-c3ccccc3)c2=O)n[nH]1	-26%	0	i	i	-23%
O=C1CCCC1C(=O)Nc1ccc2ccccc2c1 (configuration not stated)	3%	?	i	i	2%
NS(=O)(=O)c1cccc(NC(=O)CSc2nnc(C3CC3)n2Cc2ccccc2)c1	-2%	21	i	i	-5%
COc1ccc(CNC(=O)C2CC(c3ccc(OC)cc3)=NO2)cc1 (configuration not stated)	-1%	9	i	i	-9%
COc1ccccc1NC(=O)C1=C(C)Nc2nc(SCc3cc(C)ccc3C)nn2C1c1ccccc1 (configuration not stated)	.	.	i	i	.
CC(C)C(=O)N1CCC2(CC1)Oc1ccc(Cl)cc1C(=O)C21CC(c2cccnc2)=NO1 (configuration not stated)	6%	-24	i	i	5%
Cn1nc(C(F)(F)F)c(-c2ccc(Br)cc2)c1NC(=O)Nc1ccc(F)cc1F	?	.	?	?	18µM*
COC(=O)c1c(C(=O)OC)c(-c2ccc(C)cc2)n2c1CCC2	6%	-11	15µM*	i	-3%
COc1cc(OC)cc(C2=Cc3ccccc3C(CC(C)=O)N2c2ccc(C#CCCO)cc2)c1 (configuration not stated)	?	-19	i	i	?
Cc1ccc2sc(N(CCCN(C)C)C(=O)c3ccc(Br)s3)nc2c1C	21µM*	-101*	?	?	13µM*
Cc1ccc(N(Cc2ccc(C(=O)NCCSc3ccccn3)cc2)S(C)(=O)=O)cc1C	1%	0	21µM*	i	-6%
Cc1cc(C(=O)O)cc(S(=O)(=O)Nc2ccccc2C(=O)NC2CC2)c1C	1%	6	i	i	9%
O=C(CSc1ccccc1)Nc1ccc2c(c1)OCCO2	6%	-2	?	i	1%
COc1ccc(-c2[nH]c(-c3ccc4c(c3)OCO4)nc2-c2ccccc2)cc1	?	-64*	?	?	?
Cc1ccc(Cn2nnnc2CN2CCC(c3nc4ccc(Cl)cc4[nH]3)CC2)cc1	-11%	-81*	3.3µM*	18µM*	?
O=C(Nc1cccc(F)c1)Nc1ccc2c(c1)OCO2	-21%	-67*	i	?	-26%
Cc1cc(C)n(CC(C)C(=O)O)n1 (configuration not stated)	21%	-79*	i	i	12%
CCc1ccc(N(C(=O)c2snc(C(N)=O)c2N)C(C(=O)NC2CCCC2)c2ccco2)cc1 (configuration not stated)	?	-64*	23µM*	?	?
Clc1ccc(CN=C2Nc3ccccc3CS2)cc1	0%	-18	?	i	7%
CC(C)(C)c1ccc(C(=O)NNC(=O)c2cccc(Br)c2)cc1	?	7	i	i	?
SMILES	HT1080-NT tox	IL1B secr inh	KB-V1 cytotox	KB-3-1 cytotox	HT1080 IDH1KD tx
CC(=O)Nc1cc2c(cc1[N+](=O)[O-])-c1ccc(F)cc1C2	-6%	-81*	i	i	-13%
CC(C)Oc1ccc(CNC(=O)Cn2ccc3cc(S(=O)(=O)N4CCCC4)ccc32)cc1	-4%	94	i	i	-1%
O=C(N/N=C/c1cc([N+](=O)[O-])ccc1O)c1cc(-c2ccccc2)nc2ccccc12	?	11	i	?	4.1µM*
CCOC(=O)c1cc2c(ccc3ccccc32)oc1=O	.	14	i	i	.
CN(C)CCC1(C2=CCCC2)CC/C(=C/c2ccc(Cl)cc2)C1=O (configuration not stated)	?	-111*	i	i	?
CCOC(=O)Cn1c(-c2cccnc2)nc(-c2ccccc2)c1-c1ccccc1	-11%	-13	i	i	-9%
NC(CO)c1csc(Nc2ccc(C(=O)c3ccccc3)cc2)n1 (configuration not stated)	?	?	i	i	-20%
COc1ccc(-c2cc(=Nc3c(C)n(C)n(-c4ccccc4)c3=O)c3ccccc3o2)cc1	-6%	-29	?	i	-21%
CN(C)CCNC(=O)C(=O)NCC1CCCN1S(=O)(=O)c1cccs1 (configuration not stated)	16%	-6	i	i	12%
COc1ccc(C(=O)Cn2c(C(C)=O)nc3ccccc32)cc1	-10%	13	3.3µM*	?	?
Cc1cccc2nc(-c3ccccc3)nc(N[C@@H](CO)c3ccccc3)c12	?	-63*	?	?	?
CCCCCCCCC(=O)N1C(C)CCC1C (configuration not stated)	4%	13	i	?	5%
O=C(Nc1cc(S(=O)(=O)N2CCCC2)ccc1Cl)c1cc(F)c(F)c(F)c1F	0%	-99*	i	i	-1%
C=CCn1cc(C(=O)NCCCOCC)c(=O)c2cc(S(=O)(=O)N(CC)CC)ccc21	-4%	-1	2.9µM*	i	1%
O=Nc1c(O)n(Cc2ccc(Cl)cc2)c2ccccc12	?	-88*	i	i	?
O=Nc1c(O)n(Cc2ccc(Cl)cc2Cl)c2ccccc12	?	-58*	i	?	?
CCOC(=O)Cc1csc(NC(=O)c2ccc(C)c(S(=O)(=O)N3CCOCC3)c2)n1	-3%	-16	i	i	1%
Cc1cc(C)c(C(=O)COC(=O)c2cc([N+](=O)[O-])ccc2N2CCOCC2)cc1C	9%	0	18µM*	i	7%
O=C(CNC(=O)c1ccc2c(c1)OCO2)N/N=C(Br)/C=C/c1ccccc1	?	-61*	i	?	15µM*
Cc1ccc(S(=O)(=O)CCC(=O)Nc2nnc(-c3ccc(F)cc3)o2)cc1	-10%	-59*	i	i	-16%
CCC(C)NC(=O)c1cc2c(=O)[nH]c3ccc(C)cc3c2s1 (configuration not stated)	9%	-53*	i	i	11%

Bioassay records as filed in PubChem.
